Only some compounds are listed: those with a hit (about 8.7% of all), similar ones and a draw of the others.
Sfp PPTase inh: blocks B. subtilis Sfp PPTase activity; Q9F4F7; Biochemical Sfp PPTase activity, qHTS; Potency, µM, for the others: largest response in the series, negative = inhibition, usual class: inhibitors; hit rate 3.5% among 310,000; AID 1490;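 further: the enzyme is Sfp with the accession as filed and its product quenches rhodamine fluorescence; 0% = enzyme reaction without inhibitor and -100% = no enzyme wells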
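Fluorescence-quenching assay: 15 nM Sfp-PPTase preincubated 15 min at room temperature with compound, then 5 uM rhodamine-CoA and 12.5 uM BHQ-2-labelled YbbR peptide added. Fluorescence (ex 525/em 598 nm) read at start and after 30 min; difference gives rate.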
HP1b binding inh: HP1-beta chromodomain-methylated histone interaction inhibition; Potency, µM (doses to about 114 µM), inactives show top-dose activity change, negative = inhibition, usual class: inhibitors; AID 540317; AlphaScreen HP1-beta / biotin-H3K9me3 peptide binding; hit rate 0.56% among 390,000; further: nearly all actives have a fitted effect of over 70% in size
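Compound inhibition of the preformed complex between 50 nM HP1-beta and 50 nM biotinylated H3K9me3 peptide was read by AlphaScreen. Buffer was PBS pH 7.4 with 0.01% Tween-20. Incubations ran 30 min at room temperature, with 10 ug/mL donor/acceptor beads.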
G9a block: G9a (human) methyltransferase inhibition; Q96KQ7; G9a H3K9 monomethylation, AlphaScreen, 2 h; Potency, µM (titrated, usually from 102 µM), for the others: at the highest dose activity, negative = inhibition, hits mostly inhibitors; hit rate 8.8% among 350,000; AID 504332; further: on the % scale 0 is the no-effect control and ±100 the full control effect; nearly all actives have a fitted effect of over 75% in size
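G9a (20 nM) preincubated 15 min RT with compounds, then 500 nM biotinylated H3K9 peptide and 20 uM SAM added; 2 h RT reaction. Monomethyl-H3K9 product detected by AlphaScreen with anti-H3K9me1 antibody, streptavidin donor and anti-rabbit IgG acceptor beads.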
JMJD2A Tudor: inhibitors of human JMJD2A Tudor domain; AlphaScreen JMJD2A-Tudor / H3K4me3 peptide binding; Potency, µM (highest dose often 114 µM), for the others: at the highest dose activity change, negative = inhibition, most hits filed as inhibitors; hit rate 4.4% among 390,000; O75164; further: on the % scale 0 is the no-effect control and ±100 the full control effect; nearly all actives have a fitted effect of over 50% in size
12-LOX inh: inhibitors of human 12S-lipoxygenase ALOX12. P18054. purified 12hLO, xylenol orange hydroperoxide absorbance. Potency, µM (doses to about 108 µM), without a hit: top-dose activity change, negative = inhibition, most hits filed as inhibitors. hit rate 1.1% among 580,000. AID 1671190; further: on the % scale 0 is the no-effect control and ±100 the full control effect
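Purified human 12hLO (150 nM final) in 25 mM Hepes, 0.01% Triton X-100, pH 7.0 was preincubated 15 min at room temperature with compound. Then 40 uM arachidonic acid was added, 30 min. Hydroperoxide was read by Fe-XO absorbance ratio 573/405 nm.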
BAZ2B inh: inhibitors of human BAZ2B bromodomain | Q9UIF8 | AlphaScreen BAZ2B-H3K14Ac peptide displacement | Potency, µM (series often up to 114 µM), for inactives: at the top dose activity change, negative = inhibition, usual class: inhibitors | hit rate 4.4% among 360,000 | AID 504333; further: on the % scale 0 is the no-effect control and ±100 the full control effect; nearly all actives have a fitted effect of over 60% in size
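AlphaScreen displacement: compounds (up to 110uM) incubated 30 min at room temperature with a preformed 50 nM BAZ2B/50 nM biotinylated H3K14Ac peptide complex in PBS pH 7.4 with Tween-20. Donor and acceptor beads at 10 ug/mL final added, 20 min light-protected before reading.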
Starred values were filed as active, the others as inactive; ? = inconclusive; · = no result given; [ ] = remark or other dose. The call rests on the fitted dose curve; in most records, active means well fitted curve in the direction sought with a large enough effect; inconclusive means small, poorly fitted or top-dose-only effect, or another doubt; inactive means no such curve, though single readings can be large; an effect the other way counts as inactive or inconclusive. Potency means the concentration at half of the fitted maximal effect.

SMILES | Sfp PPTase inh | HP1b binding inh | G9a block | JMJD2A Tudor | 12-LOX inh | BAZ2B inh
O=C(NCc1n[nH]c(=S)n1-c1ccc(Cl)c(Cl)c1)c1ccco1 | -12% | 18% | 8%[12.7 µM] | 50µM* | ? | -8%
FC(F)(F)c1ccccc1-n1c(-c2cnccn2)n[nH]c1=S | ? | 45% | ? | -16% | ? | -29%
CCN(c1ccc(NC(=O)CCNC(=O)c2ccco2)cc1)C(C)C | -4% | -8% | 5µM* | -34% | -7% | -30%
CCNC(=O)COC(=O)C1CCC(=O)N(c2ccc(OC)cc2)C1c1ccc(OC)cc1 (stereo unspecified) | 12% | 21% | -5%[59 µM] | -18% | -3% | 31%
O=C(c1cn[nH]c1)N1C[C@@H](COCC2CC2)[C@H](c2ccncc2)C1 | · | · | · | · | 22% | ·
CC(C)CCNC(=O)c1cccc(S(=O)(=O)N2CCc3ccccc32)c1 | -7% | 39% | -4%[59 µM] | -3% | 0% | -3%
N#Cc1c(SCC(=O)Nc2ccc(Cl)cc2Cl)nc(N2CCOCC2)c2c1CCCC2 | · | · | · | · | -24% | ·
CCN(CC)CCOC(=O)c1ccc(N/C=C(/C#N)c2nc(-c3ccc(OC)c(OC)c3)cs2)cc1 | ? | 14µM* | 1.6µM* | 35µM* | 316% | -33%
N#Cc1ccccc1OCC(=O)OCC(=O)c1ccc2c(c1)NC(=O)CO2 | 7% | 32% | 50µM* | 3% | ? | 6%
Cc1ccc(-n2ncc(C(=O)NCC3CCN(C4CCCC4)C3)c2C2CCN(C(=O)OC(C)(C)C)CC2)cc1 (stereo unspecified) | -8% | 47% | 71µM* | -30% | -11% | ?
Cn1cc(Cl)c(-c2n[nH]c(=S)n2C2CCCCC2)n1 | 25% | 17% | ? | 4.5µM* | -18% | -19%
O=C(NC(=S)Nc1ccc(N2CCOCC2)c(Cl)c1)c1cccs1 | 1% | -5% | 1% | ? | ? | 35µM*
O=C(NCc1ccc(F)cc1)[C@H]1CN(Cc2ccccc2)C[C@H]1C(=O)O | · | · | · | · | 17% | ·
COc1ccc(-c2csc3nc(-c4cccnc4)nc(Cl)c23)cc1OC | 25µM* | 23% | ? | -21% | -21% | -3%
O=C(Nc1ccc(Cl)cc1)c1nc2ccccc2nc1N1CCOCC1 | · | · | · | · | -1% | ·
CC(Oc1ccc(Cl)cc1C(N)=O)C(=O)N1CCc2ccccc21 (stereo unspecified) | · | 41% | · | -3% | -14% | ·
CC1(C)C(=O)N(CC(=O)NC2CCCc3ccccc32)c2ccccc21 (stereo unspecified) | · | · | · | · | 19% | ·
CCCc1nc(C(=O)N2CCC3(CC2)C(=O)N(C)c2ccccc23)cs1 | · | · | · | · | 11% | ·
O=S(=O)(c1cccc(-c2nc3ccccc3s2)c1)N1CCCCCC1 | · | · | · | · | -27% | ·
Cc1ccc(-n2c(C3CCN(C(=O)COc4ccc(F)cc4)CC3)n[nH]c2=O)cc1 | · | · | · | · | 45µM* | ·
COC(=O)c1cc(OC)c(OC)c(OC)c1NC(=O)c1cc(=O)n(C)c(=O)n1C | · | 22% | 28µM* | -5% | -7% | -9%
CCOc1ccc(C(C(=O)NC2CCCC2)N(CCCO)C(=O)c2ccc(-c3ccccc3)[nH]2)cc1 (stereo unspecified) | -4% | -17% | 50µM* | ? | -12% | ?
CCNC(=O)N1CCCC(c2nc(-c3cccnc3)no2)CCNC(=O)CC1 (stereo unspecified) | · | · | · | · | 10% | ·
CC(C)CN(CC(C)C)C(=O)c1cccc(S(=O)(=O)N2CCc3ccccc32)c1 | 6% | -17% | 79µM* | 45µM* | 1% | -15%
O=C1CC(N2CCOCC2)=NN1c1ccc([N+](=O)[O-])cc1 | -5% | -4% | · | -35% | 25% | -26%
CN1CCN(C2=Cc3ccccc3Sc3cc(F)c(Cl)cc32)CC1 | ? | -6% | 18µM* | 50µM* | -3% | 35µM*
CC(CNC(=O)CN(C)CC(=O)Nc1ccccc1Br)c1ccccc1 (stereo unspecified) | · | 32% | 45µM* | 5% | -21% | 13%
CC1=CC(C)(C)Nc2ccc(C)cc21 | 45µM* | 7% | 45µM* | ? | ? | 50µM*

High-throughput results from PubChem.
